Measured values: PubChem BioAssay (NCATS)
Values without a mark were called inactive. The source made the active and inactive calls. Calls come from the whole dose curve; as a rule, active = well fitted activation curve with a large enough effect; inconclusive = small, poorly fitted or top-dose-only effect; inactive = no such curve, though single readings can be large or run the other way.

biological target: Cytochrome P450 3A4 (Homo sapiens) (UniProt P08684); assay: qHTS Assay for Activators of Cytochrome P450 3A4 (AID 885); settings: recombinant CYP3A4, Luciferin-PPXE luminescence, 60 min; series mostly up to 57.1 µM; activity change, positive = activation: at the top concentration; note: nearly all actives have a fitted effect of over 65% in size
Sequence (P08684 whole entry, looked up): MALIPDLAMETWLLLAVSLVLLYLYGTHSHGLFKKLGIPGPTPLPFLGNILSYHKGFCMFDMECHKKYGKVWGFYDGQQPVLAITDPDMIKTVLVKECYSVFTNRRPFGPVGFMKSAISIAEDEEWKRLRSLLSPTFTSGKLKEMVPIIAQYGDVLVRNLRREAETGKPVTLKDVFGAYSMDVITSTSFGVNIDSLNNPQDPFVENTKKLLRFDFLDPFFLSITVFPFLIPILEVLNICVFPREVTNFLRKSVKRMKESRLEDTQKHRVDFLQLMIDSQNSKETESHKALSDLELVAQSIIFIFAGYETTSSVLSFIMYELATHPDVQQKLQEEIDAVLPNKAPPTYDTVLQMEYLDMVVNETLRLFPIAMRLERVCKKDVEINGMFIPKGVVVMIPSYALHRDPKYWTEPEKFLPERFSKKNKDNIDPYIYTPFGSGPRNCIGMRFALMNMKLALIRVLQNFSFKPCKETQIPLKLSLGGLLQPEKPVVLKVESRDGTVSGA
Protocol: NIH Molecular Libraries Screening Centers Network [MLSCN]
NIH Chemical Genomics Center [NCGC]
The P450 gene superfamily is involved in the metabolism and clearance of xenobiotics. This assay used human CYP3A4 to measure the dealkylation of luciferin-6' phenylpiperazinylyl (Luciferin-PPXE; […]) to luciferin. The luciferin is then measured by luminescence after the addition of a luciferase detection reagent. Luciferin-PPXE concentration in the assay was equal to its KM for CYP3A4. Inhibitors and some substrates limit the production of luciferin, and decrease measured luminescence; activators increase the production of luciferin and luminescence.
NCGC Assay Protocol Summary:
Two uL of enzyme and substrate mix (final concentrations: 20nM CYP3A4, 25uM Luciferin-PPXE, 200mM KPO4) were dispensed into a white, solid bottom 1536-well microtiter plate. 23nL of compound was transferred by a pin tool. The plate was incubated at RT for 10 min. Two uL of an NADPH regeneration solution (Promega supplied reagent) was dispensed and the reaction was allowed to continue for 60 min at RT. Then the reaction was stopped by reconstituted luciferin detection buffer. After another 20 min of incubation the plate was read on the ViewLux (Perkin Elmer) at 60 sec exposure and 2x2 binning. This protocol was carried out with Promega-Glo reagents and further information can be found at http://www.promega.com/tbs/tb325/tb325.pdf. Data were normalized to the to AC100 inhibition (57 uM ketoconazole).
Keywords: P450, CYP2D6, Luciferase, MLSMR, MLSCN, NIH Roadmap, qHTS, NCGC

Structure (SMILES) | activity change, positive = activation | Potency
CC(C)(C)C(O)(CCc1ccc(Cl)cc1)Cn1cncn1 (stereo not given) | -112% | 
CCOP(=S)(OCC)SCCSCC | -55.6% | 
CCOC(=O)CC(SP(=O)(OC)OC)C(=O)OCC (stereo not given) | -40.8% | 
Oc1ccc2c3c1O[C@@H]1c4[nH]c5c(c4C[C@@]4(O)[C@@H](C2)N(CC2CC2)CC[C@]314)C[C@]1(O)[C@@H]2Cc3ccc(O)c4c3[C@@]1(CCN2CC1CC1)[C@H]5O4 | -30% | 
NC[C@H](O)c1cc(O)c(O)cc1F | -59.2% | 
Nc1ccc(-c2ccccc2)cc1 | -60.3% | 
S=P(C1CCCCC1)(C1CCCCC1)[C@H](c1cccnc1)N1CCCC1 | -61.4% [at 11.4 µM] | 
COc1ccc2c(c1O)-c1cccc3c1[C@H](C2)N(C)CC3 | -40.2% | 
Cc1ccc(OP(=O)(Oc2ccc(C)cc2)N2C=Cc3ccccc3[C@H]2C#N)cc1 | -91.2% [at 11.4 µM] | 
C=CCc1cc(OC)c2c(c1)OCO2 | -84.2% | 
Nc1ccc(Cc2ccc(N)cc2)cc1 | -65% | 
COc1ccccc1CN1CCCC2(CCN(C(=O)Oc3ccccc3)CC2)C1 | -37% | 
C=C(Cl)CSC(=S)N(CC)CC | -54.3% | 
C[C@H](CC(C#N)(c1ccccc1)c1ccccc1)N1CCCCC1 | -53% [at 11.4 µM] | 
O=C(O)CN1CCN(CC(=O)O)CC(=O)[O][Hg][O]C(=O)C1 | -78.1% [at 11.4 µM] | 
CSC([N-]/N=C/c1cccc(C)n1)=[S]=[Cu].CS[C@H]([S-])[N-]/N=C/c1cccc(C)n1 | -73.3% [at 11.4 µM] | 
Cc1cc(C)cc(OP(=O)(Oc2cc(C)cc(C)c2)Oc2cc(C)cc(C)c2)c1 | -83.5% | 
C[n+]1c(/C=C\c2ccc(O)c3ncccc23)[se]c2ccccc21 | -31.7% [at 11.4 µM] | 
Nc1cc(Cl)cc(C(=O)O)c1Cl | -45.8% | 
CC[C@@](O)(C(=O)O)c1cc2n(c(=O)c1CO)Cc1cc3ccccc3nc1-2 | -36.6% [at 11.4 µM] | 

Structure (SMILES) | activity change, positive = activation | Potency
CN(C)c1ncc2nc(-c3ccc(F)cc3)c(=O)n(Cc3cccs3)c2n1 | -47.3% | 
Nc1cccc2ccccc12 | -50.3% | 
COc1cc(C[C@H](C)N)c(OC)cc1I |  | inactive
Nc1ccc2ccccc2c1 | -40.9% | 
COC(=O)Nc1cccc(OC(=O)Nc2cccc(C)c2)c1 | -83.8% | 
C[C@@H]1Cc2cc3c(cc2C(c2ccc(N)cc2)=NN1)OCO3 | -88.3% | 
Nc1ccc(Oc2ccc(N)cc2)cc1 | -38.2% | 
C[C@]12CC[C@H](O)C[C@@H]1CC[C@H]1[C@H]2CC[C@]2(C)[C@H](C(=O)CO)CC[C@@H]12 | -32% | 
Cc1cc(N=Nc2ccccc2C)ccc1N | -86.5% | 
C[Se]C[C@@H](N)C(=O)O | -35.9% | 
CC(=O)[C@@H]1CC[C@H]2[C@H]3CC[C@H]4C[C@@H](O)CC[C@]4(C)[C@@H]3CC[C@]12C | -33.2% | 
CCn1cnc2c(Nc3cccc(Cl)c3)nc(N[C@@H]3CCCC[C@H]3N)nc21 | -88.9% | 
COc1cc(-c2ccc(N)c(OC)c2)ccc1N | -83.6% | 
CC(=O)c1c(O)c(C)c(O)c(Cc2c(O)c3c(c(C(=O)/C=C\c4ccccc4)c2O)OC(C)(C)C=C3)c1O | -78.8% | 
Nc1c(Br)cc([N+](=O)[O-])cc1[N+](=O)[O-] | -31.2% | 
O=C(c1ccccc1)[C@H]1[C@H](c2ccccc2[N+](=O)[O-])N1C1CCCCC1 (stereo not given in full) | -50.5% [at 11.4 µM] | 
CCOP(=S)(OCC)Oc1nc(Cl)c(Cl)cc1Cl | -93.2% | 
CCC1=C(C[C@H]2NCCc3cc(OC)c(OC)cc32)C[C@H]2c3ccccc3CCN2C1 | -34.9% [at 11.4 µM] | 
CO[C@@H]1CC=C2CCN3CCC4=C(CC(=O)OC4)[C@]23C1 | -33% | 
C[N+]1(C)CCc2cc3c(cc2[C@@H]1[C@@H]1OC(=O)c2c1ccc1c2OCO1)OCO3 | -88.1% | 
